Measurements reported in PubChem BioAssay (Tox21).
Calls of active or inactive are those of the source. Where a call stands in place of a potency, no number is given. Calls come from the whole dose curve; as a rule, active = well fitted curve in the direction sought with a large enough effect in the repeat runs; inconclusive = weak or mixed curves; inactive = flat fitted curve, though single readings scatter.

Assay: qHTS assay to test for compound auto fluorescence at 460 nm (blue) in HepG2 cell free culture (AID 720685)
Settings: Cell-free culture medium, blue autofluorescence 405/460 nm; series mostly up to 46 µM
Method in brief: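 Compound (23 nL) or DMSO pinned into cell-free MEM with 10% FBS; blue fluorescence read at 405/460 nm excitation/emission, expressed as auto-fluorescence equivalency to triamterene.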
With `CC(CCc1ccc(O)cc1)NCC(O)c1ccc(O)cc1` (stereo not given) the outcome was “inactive”.
For `CC(=O)Nc1c(I)c(C(=O)O)c(I)c(N(C)C(C)=O)c1I`, the outcome was “inactive”.
In the case of `C[C@]12C=CC(=O)N[C@@H]1CC[C@@H]1[C@@H]2CC[C@]2(C)[C@@H](C(=O)Nc3cc(C(F)(F)F)ccc3C(F)(F)F)CC[C@@H]12`, the outcome is reported as “inactive”.
For `CCC(Oc1ccccc1)C(=O)N[C@@H]1C(=O)N2[C@@H]1SC(C)(C)[C@@H]2C(=O)O` (stereo not given in full), the outcome was “inactive”.
In the case of `COc1c(O[C@@H]2O[C@H](CO)[C@@H](O)[C@H](O)[C@H]2O)cc2c(c1OC)-c1ccc(SC)c(=O)cc1[C@@H](NC(C)=O)CC2`, the outcome is reported as “inactive”.
For `CC[C@@H]1/C=C(\C)C[C@H](C)C[C@H](OC)[C@H]2O[C@@](O)(C(=O)C(=O)N3CCCC[C@H]3C(=O)O[C@H](/C(C)=C/[C@@H]3CC[C@@H](Cl)[C@H](OC)C3)[C@H](C)[C@@H](O)CC1=O)[C@H](C)C[C@@H]2OC`, the outcome was “inactive”.
In the case of `COc1ccc(C[C@H](N)C(=O)N[C@H]2[C@@H](O)[C@H](n3cnc4c(N(C)C)ncnc43)O[C@@H]2CO)cc1`, the outcome is reported as “inactive”.
With `O=C(NNCNNC(=O)c1ccncc1)c1ccncc1` the outcome was “inactive”.
In the case of `CC(O)[C@H]1CC[C@H]2[C@@H]3CC[C@@H]4C[C@@H](O)CC[C@]4(C)[C@H]3CC[C@]12C` (stereo not given in full), the outcome is reported as “inactive”.
For `C=C[C@]1(C)C[C@@H](OC(=O)CSCCN(CC)CC)[C@]2(C)[C@H](C)CC[C@]3(CCC(=O)[C@H]32)[C@@H](C)[C@@H]1O`, the outcome was “inactive”.
In the case of `CCCCCCCCCCCCCCCCCC(=O)OCC(C)O` (stereo not given), the outcome is reported as “inactive”.
In the case of `CCCCC[C@H](O)/C=C/[C@@H]1[C@H]2C/C(=C/CCCC(=O)O)O[C@H]2C[C@H]1O`, the outcome is reported as “inactive”.
With `CC1(C)S[C@@H]2[C@H](NC(=O)C(N)c3ccccc3)C(=O)N2[C@H]1C(=O)OC1OC(=O)c2ccccc21` (stereo not given in full) the outcome was “inactive”.
For `CN1CCc2c(c3ccccc3n2Cc2ccccc2)C1`, the outcome was “inactive”.
With `CN(C)CCOc1ccccc1Cc1ccccc1` (tested in a mixture with another compound) the outcome was “inactive”.
In the case of `CCOC(=O)c1c[nH]c2cc(OCC(C)C)c(OCC(C)C)cc2c1=O`, the outcome is reported as “inactive”.
For `CN(CCO)CC(O)Cn1cnc2c1c(=O)n(C)c(=O)n2C` (stereo not given) (tested in a mixture with another compound), the outcome was “inactive”.
With `FCOC(C(F)(F)F)C(F)(F)F` the outcome was “inactive”.
With `CCN(CC)CCOc1ccc2nc(N(C)C)sc2c1` the outcome was “inactive”.
For `COc1cc(-c2ccc(-[n+]3nc(-c4ccccc4)nn3-c3ccc([N+](=O)[O-])cc3)c(OC)c2)ccc1-[n+]1nc(-c2ccccc2)nn1-c1ccc([N+](=O)[O-])cc1`, the outcome was “inactive”.
For `COC(=O)[C@H]1[C@H]2C[C@@H]3c4[nH]c5ccccc5c4CCN3C[C@H]2C[C@@H](OC(=O)c2cc(OC)c(OC)c(OC)c2)[C@@H]1OC`, the outcome was “inactive”.

Assay: qHTS assay to test for compound auto fluorescence at 535 nm (green) in HepG2 cell free culture (AID 720686)
Settings: Cell-free medium, green autofluorescence 485/535 nm; series mostly up to 46 µM
With `CCCCCC(O)/C=C/C=O` (stereo not given) the Potency was “inactive”.
In the case of `O=C(Cn1c(=O)sc2ccc(Cl)cc21)N1CCN(CCO)CC1`, the Potency is reported as “inactive”.
With `COc1ccc2c(c1)OC(C)(C)C(c1ccccc1)C2c1ccc(OCCN2CCCC2)cc1` (stereo not given) the Potency was “inactive”.
For `CCCCCCOc1ccc(C(=N)N(CCCC)CCCC)c2ccccc12`, the Potency was “inactive”.
With `C[C@H](N)C(=O)N[C@@H](C)P(=O)(O)O` the Potency was “inactive”.
With `OC[C@H]1OC([S-])[C@H](O)[C@@H](O)[C@@H]1O.[Au+]` (stereo not given in full) the Potency was “inactive”.
In the case of `CC[C@@H](C(=O)[C@@H](C)[C@@H](O)[C@H](C)[C@@H]1O[C@@H]([C@@H](CC)C(=O)O)CC[C@@H]1C)[C@H]1O[C@]2(C=C[C@@H](O)[C@]3(CC[C@@](C)([C@H]4CC[C@](O)(CC)[C@H](C)O4)O3)O2)[C@H](C)C[C@@H]1C`, the Potency is reported as “inactive”.
For `C=C1CC[C@H](O)CC1=C/C=C1\CCC[C@]2(C)[C@@H]([C@H](C)CCCC(C)(C)O)CC[C@@H]12`, the Potency was “inactive”.
In the case of `O=C(COc1ccc(Cl)cc1)OCCNC12CC3CC(CC(C3)C1)C2`, the Potency is reported as “inactive”.
With `CCOC(=O)Oc1c(OC)cc(C(=O)O[C@@H]2C[C@@H]3CN4CCc5c([nH]c6cc(OC)ccc56)[C@H]4C[C@@H]3[C@H](C(=O)OC)[C@H]2OC)cc1OC` the Potency was “inactive”.
With `Nc1nc2[nH]cc(CCc3ccc(C(=O)N[C@@H](CCC(=O)O)C(=O)O)cc3)c2c(=O)[nH]1` the Potency was “inactive”.
In the case of `CC(CC(c1ccccc1)c1ccccc1)NC(C)(C)C` (stereo not given), the Potency is reported as “inactive”.
With `NC[C@@H]1O[C@H](O[C@H]2[C@@H](O)[C@H](O[C@@H]3[C@@H](O)[C@H](N)C[C@H](N)[C@H]3O[C@H]3O[C@H](CN)[C@@H](O)[C@H](O)[C@H]3N)O[C@@H]2CO)[C@H](N)[C@@H](O)[C@@H]1O` the Potency was “inactive”.
In the case of `OC1OC[C@@H](O)[C@H](O)[C@@H]1O` (stereo not given in full), the Potency is reported as “inactive”.
With `CCN(CC)c1ccc(C(=C2C=CC(=[N+](CC)CC)C=C2)c2ccccc2)cc1` the Potency was “inactive”.
For `CC(CCc1ccc(O)cc1)NCC(O)c1ccc(O)cc1` (stereo not given), the Potency was “inactive”.
In the case of `CC(=O)Nc1c(I)c(C(=O)O)c(I)c(N(C)C(C)=O)c1I`, the Potency is reported as “inactive”.
For `C[C@]12C=CC(=O)N[C@@H]1CC[C@@H]1[C@@H]2CC[C@]2(C)[C@@H](C(=O)Nc3cc(C(F)(F)F)ccc3C(F)(F)F)CC[C@@H]12`, the Potency was “inactive”.
With `CCC(Oc1ccccc1)C(=O)N[C@@H]1C(=O)N2[C@@H]1SC(C)(C)[C@@H]2C(=O)O` (stereo not given in full) the Potency was “inactive”.
For `COc1c(O[C@@H]2O[C@H](CO)[C@@H](O)[C@H](O)[C@H]2O)cc2c(c1OC)-c1ccc(SC)c(=O)cc1[C@@H](NC(C)=O)CC2`, the Potency was “inactive”.
For `CC[C@@H]1/C=C(\C)C[C@H](C)C[C@H](OC)[C@H]2O[C@@](O)(C(=O)C(=O)N3CCCC[C@H]3C(=O)O[C@H](/C(C)=C/[C@@H]3CC[C@@H](Cl)[C@H](OC)C3)[C@H](C)[C@@H](O)CC1=O)[C@H](C)C[C@@H]2OC`, the Potency was “inactive”.
For `C[C@H](O)[C@H](O)[C@H]1CNc2nc(N)[nH]c(=O)c2N1`, the Potency was “inactive”.
In the case of `COc1ccc(C[C@H](N)C(=O)N[C@H]2[C@@H](O)[C@H](n3cnc4c(N(C)C)ncnc43)O[C@@H]2CO)cc1`, the Potency is reported as “inactive”.
For `O=C(NNCNNC(=O)c1ccncc1)c1ccncc1`, the Potency was “inactive”.
For `CC(O)[C@H]1CC[C@H]2[C@@H]3CC[C@@H]4C[C@@H](O)CC[C@]4(C)[C@H]3CC[C@]12C` (stereo not given in full), the Potency was “inactive”.
In the case of `CCCCc1cc2c(=O)c(C(=O)OC)c[nH]c2cc1OCc1ccccc1`, the Potency is reported as “inactive”.
For `C=C[C@]1(C)C[C@@H](OC(=O)CSCCN(CC)CC)[C@]2(C)[C@H](C)CC[C@]3(CCC(=O)[C@H]32)[C@@H](C)[C@@H]1O`, the Potency was “inactive”.
For `CCCCCCCCCCCCCCCCCC(=O)OCC(C)O` (stereo not given), the Potency was “inactive”.
In the case of `CCCCC[C@H](O)/C=C/[C@@H]1[C@H]2C/C(=C/CCCC(=O)O)O[C@H]2C[C@H]1O`, the Potency is reported as “inactive”.
In the case of `CCOC(=O)[C@@H](N)CS`, the Potency is reported as “inactive”.
With `CC1(C)S[C@@H]2[C@H](NC(=O)C(N)c3ccccc3)C(=O)N2[C@H]1C(=O)OC1OC(=O)c2ccccc21` (stereo not given in full) the Potency was “inactive”.
For `CN1CCc2c(c3ccccc3n2Cc2ccccc2)C1`, the Potency was “inactive”.
For `CN(C)CCOc1ccccc1Cc1ccccc1` (tested in a mixture with another compound), the Potency was “inactive”.
In the case of `CCOC(=O)c1c[nH]c2cc(OCC(C)C)c(OCC(C)C)cc2c1=O`, the Potency is reported as “inactive”.
With `CN(CCO)CC(O)Cn1cnc2c1c(=O)n(C)c(=O)n2C` (stereo not given) (tested in a mixture with another compound) the Potency was “inactive”.
With `FCOC(C(F)(F)F)C(F)(F)F` the Potency was “inactive”.
With `CCN(CC)CCOc1ccc2nc(N(C)C)sc2c1` the Potency was “inactive”.
In the case of `COc1cc(-c2ccc(-[n+]3nc(-c4ccccc4)nn3-c3ccc([N+](=O)[O-])cc3)c(OC)c2)ccc1-[n+]1nc(-c2ccccc2)nn1-c1ccc([N+](=O)[O-])cc1`, the Potency is reported as “inactive”.
For `COC(=O)[C@H]1[C@H]2C[C@@H]3c4[nH]c5ccccc5c4CCN3C[C@H]2C[C@@H](OC(=O)c2cc(OC)c(OC)c(OC)c2)[C@@H]1OC`, the Potency was “inactive”.
